# Measured values: ChEMBL document CHEMBL3988442, “University of Dundee, Small-Polar-MMV Screening Library” (2021)
# Species: Homo sapiens
# Assay: To identify inhibition of the IFN signalling (Jak-Stat) pathway via expression of an eGFP reporter gene under the control of an IFN-stimulated response element (ISRE) containing MxA promoter.
# Format: functional
# Set-up: scale not given: direction of the effect not stated beside the values
# Details: 30 µM
row,Compound,Percent Effect
1,CC(Nc1cccc(CN2CCOC2=O)c1)C(=O)N1CCNC1=O (stereo not given),28.2%
2,COC[C@@H]1CC[C@H]2[C@H](CCN2S(=O)(=O)c2cccc(C)c2)O1,-2.75%
3,O=C(c1ccc(F)cc1F)N1CC[C@H](O)[C@@H](N2CCOCC2)CC1,12.8%
4,COc1cccc(-n2nnc(C(=O)N3CCCC3)c2C)c1,6.63%
5,Cc1nc(C(=O)N2CCc3c(nc(-c4ccncc4)[nH]c3=O)C2)cs1,5.04%
6,CN1CCC/C1=N\S(=O)(=O)c1ccc(NC(=O)c2cccs2)cc1,8.73%
7,c1csc(-c2nc(CNC3CCc4ncnn4C3)cs2)c1 (stereo not given),0.908%
8,Cc1ccc(C(=O)N2Cc3c(CN4CCCCC4)nn(C)c3C2)cc1C,-26.6%
9,O=C1CC2(CCN(CC3CC3)C2)CN1c1ccc2c(c1)OCO2 (stereo not given),-0.411%
10,COCc1nc(C(=O)NS(=O)(=O)c2ccc(C)cc2C)cs1,-17.6%
11,Cc1nn(C)cc1CCC(=O)N1CCCC(n2cncn2)C1 (stereo not given),-4%
12,COCC(=O)N1CCC2(CCN(Cc3ccccn3)CC2)CC1,-3.67%
13,COc1ccccc1OCC(=O)NS(=O)(=O)c1ccc(C)s1,5.05%
14,Cc1ncsc1C(=O)N(Cc1cccnc1)C1CC1,16.3%
15,Cn1cnc2c1CCN(CCS(=O)(=O)c1ccccc1)C2,20.9%
16,CN(C(=O)Cc1c[nH]c2ccccc12)C1CCN(c2ccccn2)CC1,31.5%
17,CC1COCCN1C(=O)c1cccc(OCc2cscn2)c1 (stereo not given),-21.1%
18,Cn1cccc1C(=O)N1CCCC2(CCCN2Cc2cccnc2)C1 (stereo not given),9.38%
19,CC(C)(C)c1n[nH]c(C2CN(C(=O)CCc3cscn3)CCO2)n1 (stereo not given),6.37%
20,CN(Cc1noc(C2CC2)n1)C1CCN(Cc2nnc(C3CC3)o2)C1 (stereo not given),20.4%

row,Compound,Percent Effect
1,CC(C)c1nn(C)c(N2CCOCC2)c1CNCC(=O)N(C)C,-5.7%
2,CS(=O)(=O)NCc1ncn2c1CN(C(=O)CC1CCCC1)CCC2,12.6%
3,Cc1nc(C2CCN(C(=O)CO)CC2)cc(N2CCOCC2)n1,-12.6%
4,Cn1cc(CNCC2Cn3nnc(-c4ccccc4)c3CO2)cn1 (stereo not given),-2.48%
5,CS(=O)(=O)c1ccccc1C(=O)NCCCN1CCc2ccccc2C1,-1.14%
6,CCOC(=O)N1CCN(C(=O)c2ccc3ccn(C)c3c2)CC1,9.78%
7,Cc1ccc(-c2cc(CN3CCCC(Cn4cncn4)C3)on2)cc1 (stereo not given),28%
8,COc1ccc(C2CC(=O)Nc3c2nc2n3CCCC2)cc1OC (stereo not given),30.7%
9,Cn1cc(CN2CCCN(C(=O)c3cn4ccccc4n3)CC2)cn1,13.6%
10,CCc1ccc(NC(=O)C2OC(c3cccs3)=NN2C(C)=O)cc1 (stereo not given),14.4%
11,CC(=O)N1CCCN(CC(C)(O)c2cccc(C(F)(F)F)c2)CC1 (stereo not given),-6.46%
12,c1ncn(CC2CN(Cc3noc(C4CC4)n3)CCO2)n1 (stereo not given),15.2%
13,Cc1c[nH]nc1C1CCCCN1C(=O)Cn1cc(Cl)cn1 (stereo not given),7.7%
14,Cc1cnn(CC2CCCCN2CCCS(N)(=O)=O)c1 (stereo not given),8.53%
15,Cn1cc(C(=O)N2CCCC(n3cccn3)C2)c2ccccc21 (stereo not given),9.06%
16,CC(=O)N1CCC2(CC1)C(=O)N(CC1CC1)c1ccccc12,6.99%
17,CC1CCN(C(=O)c2cccc3ncccc23)CC1,19%
18,O=C(c1cc2cc(F)ccc2[nH]1)N1CCC(Nc2cccnn2)CC1,14%
19,Cc1nccn1-c1cccc(C2CCCN2S(=O)(=O)N(C)C)n1 (stereo not given),21%
20,CC(C)CN1CCN(C)C2(CCN(Cc3ccsc3)CC2)C1=O,-6.74%

# Target: T1, Tyrosyl-tRNA synthetase, putative (Trypanosoma cruzi (strain CL Brener)) (UniProt Q4DSP6)
# T1 sequence (whole entry): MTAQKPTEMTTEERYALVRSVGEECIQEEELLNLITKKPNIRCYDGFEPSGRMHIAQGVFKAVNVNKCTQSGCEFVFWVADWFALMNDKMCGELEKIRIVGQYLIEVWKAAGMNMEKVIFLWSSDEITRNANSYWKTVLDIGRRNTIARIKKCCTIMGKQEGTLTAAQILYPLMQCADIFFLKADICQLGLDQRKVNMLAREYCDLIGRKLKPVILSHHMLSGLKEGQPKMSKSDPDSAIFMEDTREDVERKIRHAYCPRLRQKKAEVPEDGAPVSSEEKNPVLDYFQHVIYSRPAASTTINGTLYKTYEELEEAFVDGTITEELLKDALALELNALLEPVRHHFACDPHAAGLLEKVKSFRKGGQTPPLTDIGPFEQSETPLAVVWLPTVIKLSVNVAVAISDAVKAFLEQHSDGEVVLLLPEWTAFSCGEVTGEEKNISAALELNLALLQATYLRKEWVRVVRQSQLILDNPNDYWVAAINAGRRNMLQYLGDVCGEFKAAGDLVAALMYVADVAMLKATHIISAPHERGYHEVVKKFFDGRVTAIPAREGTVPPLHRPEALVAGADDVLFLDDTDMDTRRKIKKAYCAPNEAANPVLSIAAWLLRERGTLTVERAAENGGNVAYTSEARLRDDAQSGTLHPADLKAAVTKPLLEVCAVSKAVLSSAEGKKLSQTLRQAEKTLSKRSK
# Assay: Trypanosoma cruzi tyrosyl tRNA synthetase (TcYRS) _High Tyrosine SOP; further: in the data most compounds retested in dose-response had high values
# Format: functional
# Set-up: scale not given: direction of the effect not stated beside the values
# Details: 30 µM
row,Compound,Percent Effect
1,CC(Nc1cccc(CN2CCOC2=O)c1)C(=O)N1CCNC1=O (stereo not given),2.39%
2,COC[C@@H]1CC[C@H]2[C@H](CCN2S(=O)(=O)c2cccc(C)c2)O1,0.526%
3,O=C(c1ccc(F)cc1F)N1CC[C@H](O)[C@@H](N2CCOCC2)CC1,2.12%
4,COc1cccc(-n2nnc(C(=O)N3CCCC3)c2C)c1,7.18%
5,Cc1nc(C(=O)N2CCc3c(nc(-c4ccncc4)[nH]c3=O)C2)cs1,5.85%
6,CN1CCC/C1=N\S(=O)(=O)c1ccc(NC(=O)c2cccs2)cc1,7.84%
7,c1csc(-c2nc(CNC3CCc4ncnn4C3)cs2)c1 (stereo not given),6.22%
8,Cc1ccc(C(=O)N2Cc3c(CN4CCCCC4)nn(C)c3C2)cc1C,-11.1%
9,O=C1CC2(CCN(CC3CC3)C2)CN1c1ccc2c(c1)OCO2 (stereo not given),12.1%
10,COCc1nc(C(=O)NS(=O)(=O)c2ccc(C)cc2C)cs1,2.39%
11,Cc1nn(C)cc1CCC(=O)N1CCCC(n2cncn2)C1 (stereo not given),3.68%
12,COCC(=O)N1CCC2(CCN(Cc3ccccn3)CC2)CC1,1.58%
13,COc1ccccc1OCC(=O)NS(=O)(=O)c1ccc(C)s1,0.98%
14,Cc1ncsc1C(=O)N(Cc1cccnc1)C1CC1,1.44%
15,Cn1cnc2c1CCN(CCS(=O)(=O)c1ccccc1)C2,0.526%
16,CN(C(=O)Cc1c[nH]c2ccccc12)C1CCN(c2ccccn2)CC1,3.68%
17,CC1COCCN1C(=O)c1cccc(OCc2cscn2)c1 (stereo not given),5.26%
18,Cn1cccc1C(=O)N1CCCC2(CCCN2Cc2cccnc2)C1 (stereo not given),-2.63%
19,CC(C)(C)c1n[nH]c(C2CN(C(=O)CCc3cscn3)CCO2)n1 (stereo not given),3.35%
20,CN(Cc1noc(C2CC2)n1)C1CCN(Cc2nnc(C3CC3)o2)C1 (stereo not given),6.86%

row,Compound,Percent Effect
1,CC(C)c1nn(C)c(N2CCOCC2)c1CNCC(=O)N(C)C,7.18%
2,CS(=O)(=O)NCc1ncn2c1CN(C(=O)CC1CCCC1)CCC2,1.58%
3,Cc1nc(C2CCN(C(=O)CO)CC2)cc(N2CCOCC2)n1,6.92%
4,Cn1cc(CNCC2Cn3nnc(-c4ccccc4)c3CO2)cn1 (stereo not given),2.63%
5,CS(=O)(=O)c1ccccc1C(=O)NCCCN1CCc2ccccc2C1,3.68%
6,CCOC(=O)N1CCN(C(=O)c2ccc3ccn(C)c3c2)CC1,4.79%
7,Cc1ccc(-c2cc(CN3CCCC(Cn4cncn4)C3)on2)cc1 (stereo not given),0%
8,COc1ccc(C2CC(=O)Nc3c2nc2n3CCCC2)cc1OC (stereo not given),1.6%
9,Cn1cc(CN2CCCN(C(=O)c3cn4ccccc4n3)CC2)cn1,3.35%
10,CCc1ccc(NC(=O)C2OC(c3cccs3)=NN2C(C)=O)cc1 (stereo not given),1.06%
11,CC(=O)N1CCCN(CC(C)(O)c2cccc(C(F)(F)F)c2)CC1 (stereo not given),6.86%
12,c1ncn(CC2CN(Cc3noc(C4CC4)n3)CCO2)n1 (stereo not given),-1.58%
13,Cc1c[nH]nc1C1CCCCN1C(=O)Cn1cc(Cl)cn1 (stereo not given),3.17%
14,Cc1cnn(CC2CCCCN2CCCS(N)(=O)=O)c1 (stereo not given),5.79%
15,Cn1cc(C(=O)N2CCCC(n3cccn3)C2)c2ccccc21 (stereo not given),2.63%
16,CC(=O)N1CCC2(CC1)C(=O)N(CC1CC1)c1ccccc12,3.87%
17,CC1CCN(C(=O)c2cccc3ncccc23)CC1,4.74%
18,O=C(c1cc2cc(F)ccc2[nH]1)N1CCC(Nc2cccnn2)CC1,0.98%
19,Cc1nccn1-c1cccc(C2CCCN2S(=O)(=O)N(C)C)n1 (stereo not given),5.29%
20,CC(C)CN1CCN(C)C2(CCN(Cc3ccsc3)CC2)C1=O,7.73%
